TRAIL sens C8: caspase-8 TRAIL sensitization; NB7+C8 cells + TRAIL, ATPlite viability luminescence; inhibition (viability loss, TRAIL sensitization), % at 10 µM; 1% of 360,000 active; AID 624354;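 active = compounds causing at least 50% loss of cell viability in the single-dose screen, relative to plate controls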
SENP8 block-1: blocks the human protease SENP8. Q96LD8. purified SENP8, Z-RLRGG-aminoluciferin cleavage, luminescence. inhibition, % at 10 µM. 1.2% of 330,000 active. AID 2540; in the data active = inhibition above about 50%
SENP7 block: SENP7 protease inhibition; Q9BQF6; 1.5% of 330,000 active; inhibition, % at 5 µM; recombinant SENP7, Z-RLRGG-aminoluciferin luminescence, 40 min;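 active = inhibition above about 50% at the single test dose, limit read from the data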
SENP8 block-2: blocks human SENP8 cleavage of Nedd8 substrate; Q96LD8; recombinant SENP8, Nedd8 substrate fluorescence; inhibition, % at 20 µM; 0.64% of 360,000 active; AID 602440; in the data active = inhibition mostly above about 40%, no sharp cut-off; inactive = mostly below about 27%
SENP6 block: blocks the human protease SENP6 | 1.8% of 330,000 active | Q9GZR1 | inhibition, % at 10 µM | Recombinant SENP6 catalytic domain, aminoluciferin luminescence | AID 2599;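 active = inhibition above about 50% at the single tested dose, limit read from the data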
Target sequence (Q9GZR1 628-1112 limits assumed): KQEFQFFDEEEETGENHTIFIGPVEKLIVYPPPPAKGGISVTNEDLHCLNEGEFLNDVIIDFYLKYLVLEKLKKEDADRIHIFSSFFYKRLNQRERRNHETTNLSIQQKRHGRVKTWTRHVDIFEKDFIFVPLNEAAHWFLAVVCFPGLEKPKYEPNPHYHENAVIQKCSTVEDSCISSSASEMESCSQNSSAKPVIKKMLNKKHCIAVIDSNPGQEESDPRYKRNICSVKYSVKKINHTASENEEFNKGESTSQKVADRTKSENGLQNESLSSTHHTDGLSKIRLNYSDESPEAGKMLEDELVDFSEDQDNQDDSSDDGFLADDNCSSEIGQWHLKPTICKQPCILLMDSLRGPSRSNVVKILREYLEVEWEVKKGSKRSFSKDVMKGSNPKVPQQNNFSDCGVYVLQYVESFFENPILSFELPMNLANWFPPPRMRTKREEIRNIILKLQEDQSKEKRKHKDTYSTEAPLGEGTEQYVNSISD
PPC-1+TRAIL kill: compounds killing PPC-1 cancer cells with TRAIL present (potentiator screen, no TRAIL-free arm). PPC-1 cells + TRAIL, ATPLite viability luminescence. cell killing (% activity), % at 4 µM or 5 µM. 0.41% of 220,000 active;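 active = cell killing above 50% in the first pass at 4 µM, then a duplicate retest at 5 µM averaging 50% or more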
SENP8 conf: human SENP8 inhibition, confirmed; inhibition, % at 12.5 µM; Recombinant SENP8, Z-RLRGG-aminoluciferin luminescence, 60 min; shares compounds with SENP7 block; 40% of 6,200 active;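 active = mean inhibition across replicates above about 50%, limit read from the data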
SENP6 conf: confirmation of human SENP6 protease inhibitors | inhibition, % at 12.5 µM | 58% of 6,200 active | recombinant SENP6, Z-RLRGG-aminoluciferin luminescence | shares compounds with SENP7 block
SENP7 confirm: confirmation of human SENP7 protease inhibitors | shares compounds with SENP7 block | recombinant SENP7, Z-RLRGG-aminoluciferin luminescence, 40 min | inhibition, % at 12.5 µM | 69% of 6,200 active | AID 488917
Casp3 SENP sel: inhibits human caspase-3 in SENP selectivity test; shares compounds with SENP7 block; purified caspase-3, Z-DEVD-aminoluciferin luminescence, 60 min; inhibition, % at 12.5 µM; 60% of 6,200 active; AID 488918;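 active = mean inhibition above about 50%, limit read from the data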
SENP luc ctr: counter-screen for SENP inhibitors: luminescence interference | shares compounds with SENP7 block | Pre-incubated SENP8/Z-RLRGG-aminoluciferin, luciferase luminescence interference | inhibition, % at 12.5 µM | 39% of 6,200 active | AID 488919;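 active = mean inhibition above about 50% when retested at one dose, limit read from the data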
A number is an active result; . = inactive; / = no result shown. Shown are actives, neighbours in structure and some others; about 3% of the full set was active somewhere.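 Rule for the calls, unless noted: active = mean inhibition above about 50% in the one-dose retest (limit read from the data); inactive = the rest.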

SMILES | TRAIL sens C8 | SENP8 block-1 | SENP7 block | SENP8 block-2 | SENP6 block | PPC-1+TRAIL kill | SENP8 conf | SENP6 conf | SENP7 confirm | Casp3 SENP sel | SENP luc ctr
c1ccc(CN2CCC3CC2c2cc(N4CCCCC4)ccc23)cc1 (stereo not given) | . | / | / | . | / | / | / | / | / | / | /
O=C(Nc1cccc(S(=O)(=O)N2CCCCC2)c1)C1COc2ccccc2O1 (stereo not given) | . | . | . | . | . | / | / | / | / | / | /
COc1ccc2nc(NC(=O)c3ccccc3F)sc2c1 | 69 | 83 | 93 | . | 87 | / | 75 | 85 | 98 | 87 | .
CCOc1ccc(C2Nc3cccc4cccc(c34)N2)cc1OC | . | . | . | . | . | . | / | / | / | / | /
O=C(Nc1ccccc1)Nc1cccc2nsnc12 | . | 91 | 95 | . | 95 | . | 96 | 96 | 100 | 92 | 90
COC(=O)c1ccc(COc2ccccc2/C=C/C(=O)c2ccc(OCC(=O)O)cc2)cc1 | . | . | . | . | 55 | / | . | . | . | . | .
COc1ccc(C(=O)CN(C(=O)c2ccc(Cl)cc2)N2C(=O)C3CCCCC3C2=O)cc1 (stereo not given) | . | . | . | . | . | . | / | / | / | / | /
COc1cccc(-c2nc3ccc([N+](=O)[O-])cc3o2)c1 | . | . | 95 | . | . | . | . | 56 | 73 | . | .
CCOC(=O)C1(CC)NC(c2ccc(OC)cc2OC)C2C(=O)N(C)C(=O)C21 (stereo not given) | . | . | . | . | . | . | / | / | / | / | /
CCCCCCCCCC(=O)OCC(O)CO (stereo not given) | . | . | . | . | . | . | / | / | / | / | /
COc1ccc(-n2nc(C)cc2N)cc1 | . | . | . | . | . | . | / | / | / | / | /
Cc1ccc(/C=C2/CCc3c([nH]c4ccccc34)C2=O)cc1 | . | . | 68 | . | . | . | . | . | . | . | .
COCc1nc2oc3ccc(C)cc3c(=O)c2cc1C(=O)OC | . | . | . | . | . | / | / | / | / | / | /
O=C(Nc1ccc(Cl)cc1)Nc1ccccc1C(=O)O | 75 | 96 | 100 | . | 95 | / | . | 101 | 104 | 99 | .
NS(=O)(=O)c1ccc(NC(=O)c2ccc3c(c2)CCCC3)cc1 | . | . | . | . | . | / | / | / | / | / | /
CSc1ccc(C2C(C(=O)c3ccco3)=C(O)C(=O)N2c2nnc(SC)s2)cc1 (stereo not given) | . | . | . | . | 75 | / | . | . | . | . | .
CCNc1nc(SCC(=O)Nc2ccc(Cl)c(Cl)c2)nc(N2CCOCC2)n1 | . | . | . | . | . | / | / | / | / | / | /
OC[C@H]1O[C@@H](c2nc3ccc(-c4nc(-c5ccc(Br)cc5)no4)cc3[nH]2)C[C@@H]1O | . | / | / | . | / | / | / | / | / | / | /
CCN(CC)S(=O)(=O)c1ccc(N2CCCCC2)c(NC(=O)c2ccncc2)c1 | . | . | . | . | . | . | / | / | / | / | /
COc1ccc(/C=C/c2ccc3cccc(O)c3n2)cc1Br | . | . | 63 | . | . | / | . | . | . | . | .
Cc1ccc(NC(=O)CN(C)C(=S)NC2CC2)cc1 | . | . | . | . | . | . | / | / | / | / | /
Cc1ccccc1-c1cn(-c2ccccc2)c(=S)[nH]1 | . | . | . | . | . | / | / | / | / | / | /
Cc1c(/C=N\NC(=O)C2(C)CC2(Cl)Cl)cnn1C (stereo not given) | . | . | . | . | . | . | / | / | / | / | /
COC(=O)c1ccccc1S(=O)(=O)Oc1ccc(-c2ccc(C(=O)O)cc2)cc1 | . | . | . | . | . | / | / | / | / | / | /
O=C(NC(=O)c1ccccc1)Nc1ccccc1 | 54 | 77 | 93 | . | 83 | / | . | . | 50 | . | .
O=C(/C=C/Nc1ccc(F)cc1Br)c1ccccc1 | 95.2 | 94.5 | 100.0 | . | 95.8 | 84.8 | . | . | . | 74.7 | .
